Most compounds without a hit are left out; they make up all but 13% or so of the library.
HCMV antiviral: blocks human cytomegalovirus replication. HFF cells, HCMV-luciferase reporter, 72 h; active compounds read low. activity change, negative = inhibition, % at 57.5 µM. 410,000 compounds, 4.5% hits; in the data active means activity change below about -60%; inconclusive means no clear call, values can overlap the other calls; inactive means above about -39%
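Compounds were evaluated in HFFs infected with an HCMV luciferase reporter virus (MOI 1 PFU/cell). Luciferase in lysates collected 72 h post infection served as the replication measure.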
Pf growth 96h: P. falciparum growth inhibition at 96 hour, primary screen for plastid delayed-death inhibitors | P. falciparum luciferase reporter growth, 96 h | 320,000 compounds, 6.9% hits | Potency, µM (top dose mostly 28.7 µM), for inactives: at the highest dose activity change, negative = inhibition, actives largely listed as inhibitors | AID 504834; further: potency means the concentration at half of the fitted maximal effect
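96 h incubation, 37 C, 5% CO2, of luciferase-reporter P. falciparum-infected RBCs (2% hematocrit, 0.05% parasitemia final) with test compounds; endpoint luminescence.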
HCV inh: HCV inhibition; Potency, µM (titrated, usually from 41.8 µM), for the others: at the top dose activity change, negative = inhibition, actives largely listed as inhibitors; 340,000 compounds, 3.4% hits; Huh7.5.1 HCVcc-Cre infection, luciferase reporter, 44 h; further: potency means the concentration at half of the fitted maximal effect
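Cells (1,000/well) were plated 4 h before compound, then infected with HCVcc-Cre virus (~0.5 moi). After 44 h further culture, infection was read as luciferase luminescence following a 15 min substrate incubation at room temperature.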
Pf growth 48h: inhibits P. falciparum growth in the first generation, 48 h. 310,000 compounds, 5.9% hits. P. falciparum luciferase growth in erythrocytes, 48 h. Potency, µM (titrated, usually from 28.7 µM), without a hit: top-dose activity change, negative = inhibition, most hits filed as inhibitors. AID 504832; further: potency means the concentration at half of the fitted maximal effect
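Here the parasites carry a stable luciferase gene and grow inside erythrocytes in Albumax-based RPMI medium with compound for one erythrocytic cycle. Activity is scored as loss of luminescent signal.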
* marks the source's active call; other numbers are inactive results; i = inactive; ? = inconclusive; · = no result shown; [ ] = another dose, or the depositor's remark. Unless noted, the call rests on the fitted dose curve; in most records, active means well fitted inhibition curve with a large enough effect; inconclusive means small, poorly fitted or top-dose-only effect, or another doubt; inactive means no such curve, though single readings can be large or run the other way. On the % scale 0 is the no-effect control and ±100 the full control effect.

SMILES	HCMV antiviral	Pf growth 96h	HCV inh	Pf growth 48h
Cc1cc(=O)n2nc(N(C)CC(=O)NCc3ccc(Cl)cc3)sc2n1	11.0	·	·	·
CN(C)C1=NC[C@H](Cc2ccccc2)N1CCCCc1ccccc1	-6.7	?	?	13.1µM*
Cc1ccc(C)c(NC(=O)Cn2c(=O)n(CCC(C)C)c(=O)c3cccnc32)c1	14.7	·	·	·
CCOC(=O)c1ccc(NC(=S)N2CCC(O)CC2)cc1	-3.1	14.3%	8.3%	72.9%
Cc1nc(NC(=O)c2ccccc2)sc1-c1csc(Nc2ccc(Cl)cc2Cl)n1	·	3.29µM*	·	10.4µM*
c1ccc(Cn2c(CNc3nc4ccccc4n3CCN3CCOCC3)nc3ccccc32)cc1	-27.0	8.5%[5.75 µM]	4.5%	11.7µM*
Cc1cc(C)c(NC(=O)CSc2nc3ccccc3c3nc(-c4ccccc4)nn23)c(C)c1	13.4	·	·	·
O=C1N2c3ccccc3CCc3cccc(c32)C1(O)C(F)(F)F (configuration not stated)	-60.7*	3.0%	-21.6%	5.0%
CCc1nc2c(OCc3ccc(OC(F)F)cc3)cccn2c1N(C)C(=O)c1cccs1	-23.4	·	·	·
COc1ccc(Nc2c(-c3ccc(C)o3)nc3ccc(Cl)cn23)cc1	0.5	·	·	·
CCOc1ccccc1CNc1nc2nc(C)c(CC(=O)OC)c(=O)n2[nH]1	11.9	·	·	·
O=C(CN1C2CCCC1CC(NC(=O)c1ccccc1)C2)Nc1nccs1 (configuration not stated)	5.5	9.28µM*	10.0%	?
Clc1ccc(CSc2nc3ncccc3[nH]2)cc1	80.5	·	·	·
COc1ccc2c(C(=O)c3ccc(C)cc3)n(CCCC(N)=O)[n+]([O-])c2c1	7.4	19.8%	5.6%	?
COc1cccc(NC(=S)N(CCCN2CCC(C)CC2)Cc2cccs2)c1	26.2	4.5%	?	-29.2%
CC1CCCCN1C(=O)c1ccc2c(c1)N(Cc1ccc(Cl)cc1)C(=O)c1ccccc1S2=O (configuration not stated)	-15.0	·	·	·
O=C(c1ccc(Br)o1)N1CCN(Cc2ccccc2Cl)CC1	45.0	?	-8.0%	11.7µM*
COc1cc(CN2CCC(CO)(CCOc3ccccc3)CC2)cc(OC)c1OC	-29.6	8.9%	-6.3%	5.86µM*
COc1ccc(-c2csc3ncnc(Nc4ccc(O)cc4)c23)cc1	?	17.3%	?	?
CC(OC(=O)c1cc2sccc2n1C)C(=O)NC(C)(C)C (configuration not stated)	-15.8	?	10µM*	-6.7%
O=C(c1ccccc1)C1CN(Cc2ccccc2)CCC1(O)c1ccccc1 (configuration not stated)	-17.0	0.2%	-3.9%	?
Cc1ccc2c(=O)cc(C(=O)Nc3c(C(=O)c4ccc(F)cc4)oc4ccccc34)oc2c1C	0.7	·	·	·
NC(N)=N/N=C/c1cccc([N+](=O)[O-])c1O	-28.6	-14.7%	4.4%	?
O=C(COc1ccccc1F)Nc1ccc2nc(SCC(=O)N3CCCC3)sc2c1	-63.4*	·	·	·
CCc1noc(C)c1C(=O)Nc1nc(-c2ccc(OC)c(OC)c2)cs1	-25.5	10.4µM*	?	?
SMILES	HCMV antiviral	Pf growth 96h	HCV inh	Pf growth 48h
CCOc1cc2[nH]c(=O)n(CCCC(=O)N3CCN(c4cccc(Cl)c4)CC3)c(=O)c2cc1OCC	-23.7	·	·	·
O=C(Nc1nccs1)c1ccc(-c2ccc(Cl)cc2Cl)o1	-1.7	-11.8%	-3.8%	-26.9%
COc1cccc(C2CNC3(CCCC(C)C3)c3[nH]c4ccccc4c32)c1OC (configuration not stated)	-64.6*	9.28µM*	-28.8%	·
Cc1ccc(N2C(=N)SCC2=O)cc1Cl	2.8	?	6.3%	-12.7%
CCOc1ccc(NC(=O)COc2cccc3cccnc23)cc1S(=O)(=O)N1CCCC1	-11.3	·	·	·
CCN1CCN(c2cc(C)c3cc(NC(=O)c4ccc5c(c4)OCO5)ccc3n2)CC1	-17.9	-5.1%	?	3.29µM*
COc1ccc(OC)c(S(=O)(=O)N2CCC3(CC2)OCCN3S(=O)(=O)c2cccs2)c1	-21.5	10.4µM*	3.1%	?
CCOc1ccc(NC(=S)N(CCN2CCOCC2)Cc2ccc3c(c2)CCCN3CC)cc1	?	?	-20.9%	?
Cc1cc(Cn2nnc3ccccc32)c(O)c(C(C)(C)C)c1	-20.0	?	10µM*	11.7µM*
OCC1(CCOc2ccccc2)CCN(Cc2ccc3c(c2)OCCO3)CC1	-13.7	11.7µM*	3.5%	-9.8%
COc1cccc(-c2nc(CS(=O)(=O)CC(=O)NCc3cccc(Cl)c3)c(C)o2)c1	-3.6	·	·	·
CCn1c2c(c(=N)c3c1CCC3)CCCC2	-67.2*	?	-16.4%	0.522µM*
COc1cc2c(cc1OC)C(c1cccc(OC)c1OC)CC(=O)N2 (configuration not stated)	-0.5	?	-3.6%	-19.6%
COCCN1C(=O)/C(=C/c2ccc(OCc3ccc(C(=O)O)cc3)c(OC)c2)SC1=Nc1ccccc1	?	8.28µM*	0.9%	11.7µM*
CCOC(=O)CSc1nnc(-c2c[nH]c3ccccc23)n1CC	-10.9	-7.9%	16.0%	·
NC(=O)c1cc(-c2ccccc2)nc(N2CCOCC2)n1	-5.4	2.7%	5.01µM*	?
CCCC1=C(C(=O)OCC)C(c2ccc(OC)c(CSc3ccccn3)c2)C(C#N)=C(N)O1 (configuration not stated)	-30.3	?	9.1%	9.28µM*
COC(=O)c1cc(NC(=O)CN2CCc3cc4c(cc3C2)OCCCO4)cc(C(=O)OC)c1	-10.4	9.28µM*	?	-6.0%
CC(=O)N(/N=C1\Sc2ccccc2C1=O)c1ccc(C)cc1C	-85.6*	i	4.3%	-17.2%
COc1cc(-c2cc(C(=O)Nc3cc(S(=O)(=O)N4CCOCC4)ccc3O)c3ccccc3n2)cc(OC)c1OC	-2.2	·	?	·
COc1ccc(-n2cnnc2SCC(=O)N2CCN(c3ccccc3)CC2)cc1	-22.6	-28.1%	-8.4%	·
O[C@H]1C[C@H](c2ccccc2)N(Cc2cccs2)C[C@@H]1n1cc(C2CC2)nn1	18.9	·	·	·
COc1cccc(-c2cc(C(=O)N3CCN(C(c4ccccc4)c4ccccc4)CC3)no2)c1	-4.1	1.47µM*	-22.0%	8.28µM*
Cc1nn(Cc2noc(C(=O)NCc3cccc(F)c3)n2)c(C)c1Br	16.5	·	·	·
CC(=O)C1=C(S(=O)(=O)c2ccc(C)cc2)CS(=O)(=O)C1	-100.1*	3.6%	-8.7%	4.8%

From PubChem
